According to PubChem BioAssay AID1209 (Sanford-Burnham Center for Chemical Genomics, 2008):
In all, about 190,000 compounds went through this assay and about 810 (0.43%) were called active. The sample as a whole holds a higher share of actives than the screen did. A number with no mark means an inactive call. Cut-off read from the data, not from the text of the source: active = inhibition above about 50%; inactive = the rest.

The compounds below were run against Mannose-6-phosphate isomerase (Homo sapiens) (UniProt P34949) (assay: MPI enzyme activity inhibition – biochemical, fluorescence intensity, coupled assay, primary screen (AID 1209;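 note: plate controls were DMSO vehicle for no effect and wells lacking substrate for full effect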)). Conditions: purified PMI enzyme, at 20 µM, hits give high values.
Chain of Mannose-6-phosphate isomerase (Homo sapiens) (P34949 whole entry, looked up): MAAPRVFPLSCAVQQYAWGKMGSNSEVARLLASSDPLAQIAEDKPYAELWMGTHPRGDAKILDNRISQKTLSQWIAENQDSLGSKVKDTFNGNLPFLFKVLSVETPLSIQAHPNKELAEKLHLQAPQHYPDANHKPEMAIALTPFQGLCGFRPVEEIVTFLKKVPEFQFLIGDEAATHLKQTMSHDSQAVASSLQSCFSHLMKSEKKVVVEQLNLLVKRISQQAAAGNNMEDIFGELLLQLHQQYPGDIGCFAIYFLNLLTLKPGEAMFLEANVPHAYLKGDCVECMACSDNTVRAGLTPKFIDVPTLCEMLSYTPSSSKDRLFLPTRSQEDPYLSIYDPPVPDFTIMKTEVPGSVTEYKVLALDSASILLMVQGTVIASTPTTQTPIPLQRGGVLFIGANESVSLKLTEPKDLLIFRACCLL
Compound Cc1csc(SCC(=O)NC(=O)NC2CCCC2)n1 has an inhibition of 5.2%. In the case of Cc1cc(NC(=O)NC2(C(F)(F)F)Oc3ccc(Cl)cc3O2)no1 (stereo unspecified), the inhibition is reported as 52% (active). O=C(Oc1ccc(C(=S)N2CCOCC2)cc1)c1ccc(Br)cc1 gave an inhibition of 5.3%. CCN=c1scc(-c2ccco2)n1/N=C/c1ccc(OC)c(O)c1 gave an inhibition of -0.4%. For CC1(c2ccc([N+](=O)[O-])cc2)CC(C)(C)N(C(=O)c2ccccc2)c2ccccc21 (stereo unspecified), the inhibition was 15.2%. CN(C)S(=O)(=O)N1CCC(CO)(Cc2cccc(C(F)(F)F)c2)CC1 gave an inhibition of 3%. In the case of CCOC(=O)CNC(=S)n1ncnc1N, the inhibition is reported as -9.1%. In the case of Cc1csc(NC(=O)C2CCCN(S(=O)(=O)c3ccc4c(c3)oc(=O)n4C)C2)n1 (stereo unspecified), the inhibition is reported as 13.4%. O=C(/C=C/c1ccco1)N1CCN(S(=O)(=O)/C=C/c2ccccc2)CC1 gave an inhibition of -3.5%. With CCOC(=O)C1(CCOC)CCN(Cc2ccccc2-c2ccco2)CC1 the inhibition was 3.5%. With Cc1ccc(C(=O)N/N=C/c2ccc(-c3ccccc3[N+](=O)[O-])o2)cn1 the inhibition was 52.2% (active). CCOC(=O)N1CCC(NC(=O)CCC(=O)N2CC(C)Oc3ccc(Cl)cc32)CC1 (stereo unspecified) gave an inhibition of 19.2%. With CC(C)CN=Cc1c(O)c([N+](=O)[O-])cc2oc3c(c12)CCCC3 the inhibition was 53.1% (active). Compound CCN1CCN(C(=O)c2oc(=O)c3ccccc3c2-c2ccc(C)cc2)CC1 has an inhibition of -1.6%. Work on CCOC(=O)Cc1csc(SCn2nnc3ccccc3c2=O)n1 yielded an inhibition of 1.9%. In the case of CCNC(=S)N(Cc1ccco1)Cc1cc2cc3c(cc2[nH]c1=O)OCCO3, the inhibition is reported as 17.8%. Oc1c(/C=N/c2ncn[nH]2)ccc2ccccc12 gave an inhibition of 14.9%. COc1ccc(/C=N/NC(=O)c2nn(-c3ccc(Cl)cc3)c(=O)c3c(N)scc23)cc1 was tested, and the inhibition was 50.7% (active). CCc1c(C)sc(NC(=O)C2CCCCC2C(=O)O)c1C(N)=O (stereo unspecified) was tested, and the inhibition was 72.1% (active). CCc1ccc(C(=O)COC(=O)c2n[nH]c3ccccc23)cc1 gave an inhibition of -0.2%. Compound CC(C)CCOc1ccc(C(=O)O)cc1 has an inhibition of 7.9%. In the case of CCCCN=C1C([N+](=O)[O-])=CC=C2C1=NC1(CCCCC1)N2O, the inhibition is reported as 31.3%. CCCCCc1nc2sc3c(c2c(=O)n1N)CCC3 was tested, and the inhibition was -5.8%. In the case of Cc1oc2c(c1C(=O)O)C(=O)c1ccccc1C2=O, the inhibition is reported as -55.2%. With COc1ccc(C(=O)Nc2ccc(Cl)c(S(=O)(=O)Nc3ccccc3OC)c2)cc1 the inhibition was 16.8%. Cc1ccc(C(=O)N(C)c2ccc(OCC(=O)N3c4ccc(C)cc4C4CN(C)CCC43)cc2)cc1 (stereo unspecified) was tested, and the inhibition was 1.9%. With COc1cc2c(cc1O)CC[C@@H]1[C@@H]2CC[C@]2(C)[C@@H](O)CC[C@@H]12 the inhibition was 1.7%. In the case of CN(c1nnc(N)s1)C1CCCCC1, the inhibition is reported as -8.5%. For CS(=O)(=O)c1ccc2nc(NC(=O)CCC(=O)c3cccs3)sc2c1, the inhibition was -8.5%. For C[N+]1(CC(O)COCC2COc3ccccc3O2)CCOCC1 (stereo unspecified), the inhibition was 66.2% (active). Work on CCN(CC)CCNCc1ccc(-c2ccc(Cl)cc2)o1 yielded an inhibition of -7%. With CN=c1scc(-c2ccco2)n1/N=C/c1ccc(O)c(O)c1 the inhibition was 53% (active). Compound COC(=O)Cc1cn(-c2ncc(C(F)(F)F)cc2Cl)c2ccccc12 has an inhibition of 1.6%. For COc1ccc(N2CCC(CNC(=O)Nc3cccc(OC)c3)C2)cc1 (stereo unspecified), the inhibition was 70% (active). O=C(NCCN1CCN(C(=O)c2cccs2)CC1)C(=O)Nc1ccc(Br)cc1 gave an inhibition of -0.2%. For Cc1sc(NC(=O)C2CCCCC2C(=O)O)c(C(N)=O)c1C (stereo unspecified), the inhibition was -5.3%. COc1ccccc1N1CCN(Cc2cc(Br)c(O)c3ncccc23)CC1 showed an inhibition of 25.4%. For COc1ccc(OCC(=O)Nc2ncc3c(n2)CC(C)(C)CC3=O)cc1, the inhibition was 7.1%. Nc1c(NC2CCCCC2)c2ccccc2oc1=O was tested, and the inhibition was 9.2%. Cc1cc(NCCCN2CCOCC2)n2nc(C)c(-c3ccccc3)c2n1 was tested, and the inhibition was -1.9%. Work on CCc1nc(N=Nc2c(O)[nH]c3ccccc23)c2c3c(sc2n1)CCC3 yielded an inhibition of -5.7%. In the case of Cc1nnsc1SC(C)C(=O)O (stereo unspecified), the inhibition is reported as 64.6% (active). Compound COCC(C)NC(=O)/C=C/c1ccc(OC)cc1 (stereo unspecified) has an inhibition of 9.4%. With O=C1CCNc2ccc(-c3ccccc3)cc21 the inhibition was 3.1%. For Cc1ccc(C(=O)c2ccccc2C(=O)OCC(=O)NCC2CCCO2)cc1 (stereo unspecified), the inhibition was 1.4%. For Cc1cccc(C2(c3cccc(C)c3)CC2C(=O)NCC2CCCO2)c1 (stereo unspecified), the inhibition was -4.2%. With C=CCNC(=O)/C(=C/c1ccccc1OCC)NC(=O)c1ccccc1 the inhibition was 3.5%. Compound COc1cc2c(cc1OC)C(=S)NC1(CCCC1)C2 has an inhibition of -19.1%. Work on Cc1cc(-c2ccco2)n(CC(=O)NCc2ccco2)n1 yielded an inhibition of -9.3%. Work on Cc1ccc(/C=N/NC(=O)CN2CCN(S(=O)(=O)c3ccc(Br)cc3)CC2)s1 yielded an inhibition of 4.9%. C=CCn1c(SCc2c(F)cccc2Cl)nnc1-c1ccco1 was tested, and the inhibition was -6.5%. For Cc1ccc(CNC(=O)c2cncc(Br)c2)cc1, the inhibition was 10.4%. Work on CCOC(=O)c1sc(NC(=O)c2cc(-c3ccccc3C)nc3ccccc23)c(C#N)c1C yielded an inhibition of 47.9%. For Oc1oc(C=Nc2ccc(F)cc2F)c2ccccc12, the inhibition was -80.8%. Cc1ccc(C)n1-c1ncn[nH]1 gave an inhibition of 5.2%. Nc1nc(NC(=O)/C=C\C(=O)O)nn1-c1ccccc1 showed an inhibition of -12.4%. In the case of Brc1c(NC2=NCCN2)ccc2nccnc12, the inhibition is reported as 54.4% (active). Cc1ccccc1-c1cc(C(=O)Nc2sc(C)c(C)c2C(N)=O)c2ccccc2n1 was tested, and the inhibition was 19.7%. O=C1NC(=S)S/C1=C\c1ccc(SCc2ccccc2)o1 was tested, and the inhibition was 80.4% (active). With COC(=O)/C(C(C)=O)=C(\C=C\N(C)C)N(C)C the inhibition was 1%. CN1CCN(C(=O)c2sc(=S)n(-c3ccccc3)c2N)CC1 was tested, and the inhibition was 2.8%. Work on COc1ccc(C(C(=O)NC2CCCC2)N(Cc2cccs2)C(=O)c2ccn[nH]2)cc1OC (stereo unspecified) yielded an inhibition of 11.2%. COCc1[nH]nc2c1C(c1ccc(OC)cc1)C(C#N)=C(N)O2 (stereo unspecified) gave an inhibition of 21.3%. In the case of CCc1ccc(OCC(=O)NC(C)(C)C)cc1, the inhibition is reported as 2.4%. Work on CCOC(=O)c1sc(NC(=O)c2ccncc2)c(C#N)c1C yielded an inhibition of 49.3%. Cc1ccc(S(=O)(=O)N2CCCC2C(=O)Nc2nccs2)cc1 (stereo unspecified) gave an inhibition of -9.8%.
